An excerpt weighted towards active compounds, which were near 19% of everything screened.
Giardia kill – Small Molecules that selectively kill Giardia lamblia: qHTS. Giardia lamblia trophozoite viability. activity change, % at 7.66 µM, hits read low. 0.15% of 340,000 active; in the data active means activity change below about -80%; inconclusive means between about -30% and that limit;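 further: parasites exposed to compound for two days anaerobically before the ATP read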
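Giardia trophozoites, 100 cells per well, were exposed to compounds for 48 hrs at 37 deg C under anaerobic conditions; viability was then read as ATP content by bioluminescence after 15-30 min at room temperature.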
IL-1B inflam inh – qHTS for Inhibitors of Inflammasome Signaling: IL-1-beta AlphaLISA Primary Screen. activity change, % at 57.5 µM. 4.7% of 360,000 active. AID 743279, 2014. THP-1 LPS/ATP IL-1B secretion, AlphaLISA, 16 h; stronger effect = lower value; in the data active means activity change below about -50%; inconclusive means mostly about -30% to -49%
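Secreted IL-1B measured by AlphaLISA bead assay after 16 h compound exposure of THP-1 cells; compounds (final up to 57.5 uM) added 1 h before LPS (250 ng/mL) and ATP (1.25 mM) stimulation; lower signal means less secretion.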
DT40 TDP1 no CPT – qHTS for Inhibitors of human tyrosyl-DNA phosphodiesterase 1 (TDP1): qHTS in cells in absence of CPT; DT40 Tdp1-/- hTDP1 cells, no CPT, ATP luminescence, 48 h; Potency, µM (highest dose often 46.2 µM), inactives show top-dose activity change, negative = growth inhibition, usual class: inhibitors; 15% of 420,000 active; AID 686978, 2013; further: potency means the concentration at half of the fitted maximal effect; nearly all actives have a fitted effect of over 55% in size
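DT40 Tdp1-/-;hTDP1 cells, no CPT (DMSO vehicle only), 400 cells/well; compounds pin-transferred; ≥48 hr, 37 °C; CellTiter-Glo 30 min RT dark, luminescence read.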
DT40 TDP1 CPT – qHTS for Inhibitors of human tyrosyl-DNA phosphodiesterase 1 (TDP1): qHTS in cells in presence of CPT; chicken DT40 Tdp1-/-;hTDP1 cells + 20 nM CPT, ATP luminescence, 48 h; Potency, µM (top dose mostly 46.2 µM), inactives show at the top dose activity change, negative = growth inhibition, usual class: inhibitors; 12% of 420,000 active; AID 686979, 2013; further: potency means the concentration at half of the fitted maximal effect; nearly all actives have a fitted effect of over 55% in size
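Chicken DT40 Tdp1-/- cells complemented with human TDP1, 400 cells/well, exposed to compounds plus 20 nM camptothecin for at least 48 h at 37 C; viability read as ATP content by CellTiter-Glo luminescence.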
TDP1 inh – qHTS Assay for Inhibitors of Tyrosyl-DNA Phosphodiesterase (TDP1). AID 485290, 2010. Potency, µM (doses to about 130 µM), without a hit: at the top dose activity change, negative = inhibition, usual class: inhibitors. recombinant TDP1, AlphaScreen DNA substrate cleavage. 0.28% of 350,000 active. Tyrosyl-DNA phosphodiesterase 1 (Homo sapiens), Q9NUW8; further: potency means the concentration at half of the fitted maximal effect; nearly all actives have a fitted effect of over 40% in size
Target sequence (Q9NUW8 whole entry, looked up): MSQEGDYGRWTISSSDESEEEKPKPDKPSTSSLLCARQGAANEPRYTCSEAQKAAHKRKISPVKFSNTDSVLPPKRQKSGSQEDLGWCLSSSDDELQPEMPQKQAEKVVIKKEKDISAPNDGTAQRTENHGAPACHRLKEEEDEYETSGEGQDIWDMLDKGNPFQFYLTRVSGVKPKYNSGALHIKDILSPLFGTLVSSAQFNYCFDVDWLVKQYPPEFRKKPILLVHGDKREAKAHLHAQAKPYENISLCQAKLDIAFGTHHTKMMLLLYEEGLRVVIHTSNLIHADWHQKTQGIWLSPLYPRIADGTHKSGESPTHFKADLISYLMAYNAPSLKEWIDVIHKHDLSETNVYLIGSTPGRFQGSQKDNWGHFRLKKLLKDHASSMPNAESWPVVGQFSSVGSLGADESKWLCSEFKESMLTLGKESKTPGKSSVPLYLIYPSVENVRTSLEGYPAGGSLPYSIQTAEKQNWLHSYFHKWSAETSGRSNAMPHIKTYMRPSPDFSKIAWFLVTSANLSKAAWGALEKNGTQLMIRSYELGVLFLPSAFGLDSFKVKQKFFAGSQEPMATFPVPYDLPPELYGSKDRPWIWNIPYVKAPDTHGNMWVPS
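Recombinant E. coli-expressed Tdp1 (1 nM) preincubated with compound 15 min at RT, then 5'-biotin/3'-phosphotyrosine-FITC DNA substrate (15 nM) added for 5 min. AlphaScreen beads (10 ug/ml) added, 10 min RT; tyrosine-FITC cleavage read as signal loss.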
ELG1 repair inh – qHTS screen for small molecules that inhibit ELG1-dependent DNA repair in human embryonic kidney (HEK293T) cells expressing luciferase-tagged ELG1; HEK293T ELG1-luciferase reporter, luminescence, 16 h; DNA damage induced by 5-fluorouridine; Potency, µM (series often up to 46.1 µM), inactives show at the highest dose activity change, negative = inhibition, most hits filed as inhibitors; 2.3% of 330,000 active; AID 504467, 2011; further: potency means the concentration at half of the fitted maximal effect; nearly all actives have a fitted effect of over 55% in size
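Step one: seed 2,000 cells per well. Step two: pin-transfer compound or DMSO alongside 5-fluorouridine. Step three: incubate 16 hr, 37 °C, 5% CO2. Step four: add ONE-Glo, wait 30 min, read luminescence.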
* marks the source's active call; other numbers are inactive results; i = inactive; ? = inconclusive; nt = not tested or not shown; [ ] = another dose, or the depositor's remark. Unless noted, the call rests on the fitted dose curve; in most records, active means well fitted curve in the direction sought with a large enough effect; inconclusive means small, poorly fitted or top-dose-only effect, or another doubt; inactive means no such curve, though single readings can be large; an effect the other way counts as inactive or inconclusive. On the % scale 0 is the no-effect control and ±100 the full control effect.

SMILES	Giardia kill	IL-1B inflam inh	DT40 TDP1 no CPT	DT40 TDP1 CPT	TDP1 inh	ELG1 repair inh
CC(C)(C)c1ccc(C(=O)N2CCC3(CC2)CC3C(=O)NCCc2ccccn2)cc1 (stereo not given)	nt	nt	-29%	-8%[9.04 µM]	nt	nt
COc1cc(NC(=O)CCc2c(C)nn(-c3ccc4nnc(C)n4n3)c2C)cc(OC)c1OC	nt	nt	-18%	?	4%	nt
Cc1ccc([N+](=O)[O-])cc1NC(=O)CN(C(=O)c1ccc(Cl)cc1)C1CCCCC1	21	-28	18µM*	21µM*	2%	0%
COc1ccc(CNC(=O)c2nc(S(=O)(=O)Cc3ccccc3)ncc2Cl)cc1	-11	-99*	1.3µM*	1.3µM*	6%	?
O=C(CCCCn1c(=O)c2ccccc2n(CC(=O)Nc2ccc(F)cc2F)c1=O)NCc1ccccc1Cl	nt	nt	-19%	-10%	4%	nt
CCOC(=O)C(Cc1ccc(NC(=O)/C(=C\c2ccccc2)NC(=O)c2ccccc2)cc1)N1C(=O)c2ccccc2C1=O (stereo not given)	8	24	8.2µM*	10µM*	-1%	2%
COCCNC(=S)N/N=C(\C)c1ccc2cc(OC)ccc2c1	8	-88*	26µM*	13µM*	-3%	?
O=C1c2ccccc2C(=O)c2cc(S(=O)(=O)Nc3ccccc3)ccc21	?	0	21µM*	15µM*	11%	-1%
O=C(Cn1[nH]c(=O)c2ccccc2c1=O)OCC(=O)c1ccccc1	-13	-30	4%	10%	0%	?
Cc1ccc(Oc2ncc(-c3ccc(Cl)cc3)cn2)cc1	-9	6	5%	3%	-2%	13%
CC(NC(=O)c1ccc(OC2CCN(Cc3ccccn3)CC2)cc1)c1ccccc1 (stereo not given)	13	-17	18µM*	?	6%	17%
O=C(CSc1nc(Cc2ccccc2)nc2ccccc12)Nc1nc2c(s1)CCCC2	-3	-12	?	?	3%	3%
C=C(C)Cn1c(SCC(=O)N/N=C/c2cccc(O)c2)nc2ccccc2c1=O	7	1	?	?	5%	21µM*
Cc1[nH]c(=O)[nH]c1C(=O)CCCCC(=O)O	-14	-95*	1%	-4%	6%	16%
CCC(=O)N/C(N)=N/c1nc(C)c2cc(OC)ccc2n1	-1	-66*	12µM*	13µM*	2%	?
COc1ccc(-c2cc(C(=O)N3CCCC3)c3ccccc3n2)cc1OC	-2	-28	-13%	-24%	3%	?
Cc1ccc2[nH]c(=O)c(CN(C)C(=O)c3cccs3)cc2c1	-22	7	-23%	?	0%	?
O=C(CSc1ccc2nnc(CCNC(=O)c3ccccc3)n2n1)NCc1ccco1	8	i	-8%	-18%	2%	-7%
CCCCOC(=O)n1c(=S)oc2cc(Cl)ccc21	-10	?	23µM*	8.2µM*	6%	?
COc1ccc(-n2c(=O)c(CCC(=O)N(C)Cc3ccccc3C)nc3ccccc32)cc1	5	0	?	?	0%	?
COc1ccc(-n2ncc3c(SCC(=O)N4CCN(c5ccccc5OC)CC4)ncnc32)cc1	8	39	21µM*	?	1%	16µM*
Cc1ccc(CSC2=Nc3ccccc3C3=NC(CCC(=O)NC4CCCCC4)C(=O)N23)cc1 (stereo not given)	nt	nt	?	23µM*	6%	nt
O=C(Cc1csc2ccccc12)NCc1ccc(F)cc1	nt	nt	-18%	10%	3%	nt
CCCCCCCCNS(=O)(=O)CCNCc1ccccc1OC	18	-62*	21µM*	?	nt	nt

Bioassay records as filed in PubChem.
